The source of these data is PubChem BioAssay (NCI).

Holding throughout (experiment): NCI-60 one-dose screen, 48 h (100 = growth as untreated, 0 = no growth, -100 = all killed)
Holding throughout (settings): 10 µM unless noted

Experiment [1] has as its system NCI-H23 lung.
Experiment [2] concerns NCI-H226 lung.
The subject of experiment [3] is NCI-H322M lung.
Experiment [4] relates to HOP-62 NSCLC.
Experiment [5] deals with NCI-H460 lung.
Experiment [6] has as its system NCI-H522 lung.
In experiment [7] the test system is A549/ATCC NSCLC.
The test system of experiment [8] is 786-0 renal.
For experiment [9], the system named is COLO 205 colon.
Experiment [10] relates to DU-145 prostate.
For experiment [11], the system named is K-562 leukemia.
Experiment [12] deals with MALME-3M melanoma.
Experiment [13] relates to MDA-MB-231 breast.
In experiment [14] the test system is RXF 393 renal.
Experiment [15] has as its system SF-268 CNS.
For experiment [16], the system named is SF-295 CNS.
In experiment [17] the test system is SF-539 CNS.
For experiment [18], the system named is UACC-257 melanoma.
Experiment [19] deals with M14 melanoma.
For experiment [20], the system named is HCT-15 colon.

Molecules are shown by their SMILES. This is part of a sample that, as a whole, favours compounds with a hit. Of some 83,000 tested, about 20% had one in any assay.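 96-well plates, one dose, 48 hours. Percent growth reported; active if below 10.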 Unmarked numbers belong to inactive results. Calls of active or inactive are those of the source.

For `CCCCC1Nc2nc(SC)n(C)c(=O)c2CN(Cc2ccccc2)C1=O` (stereo not given), the growth in experiment [1] was 98.4%; in experiment [2], 84.9%; in experiment [3], 90.6%; in experiment [4], 97.9%; in experiment [5] it was 104%; in experiment [6], 76%. In addition, the growth in experiment [7] is 94.5%; in experiment [8], 78.4%; in [9], 112%; in [10] it was 112%; in [11], 141%; in [12], 132%. Besides, the growth was 94.5% in [13]; 77.2% in experiment [14]; 100% in experiment [15]; 94.9% in [16]; 85.2% in experiment [17]; 90.1% in [18]. Moreover, the growth in experiment [19] was 89.8%; in [20], 81.9%.
`CCCCSc1cc(C)nc(N)n1`: the growth in [1] is 95.9%; in experiment [2], 98.6%; in [3], 97.1%; in [4], 91.5%; in experiment [5] it was 103%; in [6], 94.9%. For the same compound, the growth in experiment [7] was 97.8%; in experiment [8], 95.6%; in experiment [9] it was 112%; in experiment [10], 105%; in [11], 94.8%; in experiment [12] it was 96.4%. Moreover, the growth in experiment [13] is 104%; in experiment [14], 105%; in [15], 98.8%; in experiment [16], 102%; in experiment [17], 95.7%; in experiment [18] it was 109%. The growth is 99.2% in [19] and 91.1% in [20].
In the case of `O=C1C[C@@H]2/C(=C(O)\C=C\c3ccccc3)C(=O)C=C[C@@H]2O1`, the growth in experiment [1] was 77%; in [2], 39.9%; in [3], 26.1%; in [4] it was 2.64% (active); in [5], 12.1%; in experiment [6], -66.3% (active). The growth in experiment [7] was 36.7%; in experiment [8], -46.7% (active); in experiment [9], -73.4% (active); in experiment [10] it was -16.8% (active); in experiment [11], 14.3%; in experiment [12] it was -35.1% (active). Besides, the growth in [13] was -45.7% (active); in [14], -92.9% (active); in [15], 11.6%; in [16], 71.2%; in experiment [17], -43.3% (active); in experiment [18] it was -43.4% (active). For the same compound, the results for the growth in experiment [19] and in experiment [20] were -65.9% (active) and -7.83% (active), respectively.
As to `Clc1ncn[nH]1`, the growth in experiment [1] was 106%; in [2], 102%; in experiment [3] it was 98.4%; in experiment [4], 98.6%; in experiment [5], 111%; in [6], 94.9%. In addition, the growth in experiment [7] is 98.1%; in experiment [8], 103%; in experiment [9], 104%; in experiment [10], 110%; in experiment [11], 105%; in experiment [12], 103%. Further, the growth in experiment [13] was 112%; in [14] it was 102%; in experiment [15], 104%; in experiment [16] it was 78.6%; in [17], 99.8%; in experiment [18], 95%. For the same compound, the growth in [19] is 105%; in experiment [20], 98.6%.
Consider `O=C1C(=O)c2ccc(Br)cc2-c2cc(Br)ccc21`, for which the growth is 42% in experiment [1]; 88.6% in [2]; 91.2% in experiment [3]; 76.3% in experiment [4]; 78.8% in [5]; 0.737% (active) in experiment [6]. The growth in experiment [7] is 89.7%; in experiment [8], 50.9%; in experiment [9] it was 119%; in experiment [10], 68.4%; in [11], 4.69% (active); in experiment [12], 70.4%. Also, the growth in experiment [13] is -23.4% (active); in [14] it was 26.1%; in [15] it was 22.4%; in experiment [16], 78.1%; in experiment [17], 117%; in [18], 76.8%. For the same compound, the growth is 68% in experiment [19] and 50.2% in [20].
Consider `NCCCc1nnc(CCC(=O)c2nc3ccccc3[nH]2)o1`, for which the growth in experiment [1] is 98.3%; in [2], 108%; in [3] it was 97.3%; in [4], 112%; in experiment [5], 115%; in experiment [6], 103%. For the same compound, the growth in [7] was 106%; in experiment [8] it was 103%; in [9] it was 111%; in [10], 115%; in experiment [11], 98.5%; in experiment [12], 82.2%. For the same compound, the growth is 89.8% in experiment [13]; 116% in experiment [14]; 115% in experiment [15]; 98.4% in [16]; 101% in experiment [17]; 113% in [18]. In addition, the growth is 109% in experiment [19] and 90% in experiment [20].
Take `O=C(Nc1cccc2ccccc12)c1cc2c(cc1Br)OCO2`: the growth in experiment [1] was 88.6%; in experiment [2], 81%; in experiment [3], 97.8%; in experiment [4] it was 125%; in experiment [5], 92.9%; in [6] it was 103%. For the same compound, the growth in [7] is 113%; in [8], 158%; in experiment [9], 76.2%; in experiment [10], 103%; in experiment [11], 97.8%; in [12], 89.4%. Further, the growth in experiment [13] is 102%; in [14], 126%; in experiment [15], 104%; in experiment [16], 107%; in [17], 78.6%; in experiment [18], 114%. Besides, the growth in [19] was 162%; in experiment [20], 104%.
